The source of these data is PubChem BioAssay (Tox21).

The nature of experiment [1]: qHTS assay to identify aromatase inhibitors - cell viability counter screen (AID 743084).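 Note: cells stimulated with testosterone during compound exposure; nearly all actives have a fitted effect of over 55% in size.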 Background: qHTS replaces the single test concentration by a dilution series.
Experiment [2] has as its target Aryl hydrocarbon receptor (Homo sapiens) (UniProt P35869). In words: qHTS assay to identify small molecule that activate the aryl hydrocarbon receptor (AhR) signaling pathway (AID 743085).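 For activation: HG2L7.5c1 human HepG2 liver cells with stably integrated DRE-driven firefly reporter; series mostly up to about 70 µM.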 Note: nearly all actives have a fitted effect of over 15% in size. Note: potency is the fitted concentration of half-maximal effect. The essentials:
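Stably transfected human liver carcinoma cells (HG2L7.5c1; 20 DRE-firefly luciferase) were incubated 5 h, dosed, and kept 24 h at 37C. Agonism was scored from increased luciferase luminescence.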

A short description of experiment [3]: qHTS assay to identify small molecule that activate the aryl hydrocarbon receptor (AhR) signaling pathway - cell viability counter screen (AID 743086). Note: series mostly up to about 70 µM; nearly all actives have a fitted effect of over 45% in size. The essentials: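 Cytotoxicity counter screen: CellTiter-Fluor signal (30 min, 37 C) in 4000 HepG2 cells/well carrying the DRE-luciferase reporter, following 24 h compound exposure at 37 C.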
Experiment [4] deals with Peroxisome proliferator-activated receptor gamma (Homo sapiens) (UniProt P37231). Briefly: qHTS assay to identify small molecule agonists of the peroxisome proliferator-activated receptor gamma (PPARg) signaling pathway (AID 743094; active = well fitted activation curve with a large enough effect in the signal ratio in the repeat runs, not every such curve was filed as active; the % refers to the signal ratio). The essentials: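 Quantitative HTS agonist mode: stable HEK293H line with UAS-beta-lactamase reporter under PPARg control, 17 h compound exposure at 37C, fluorescence after 1 h FRET substrate loading at room temperature.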

Experiment [5] in a line: qHTS assay to identify small molecule antagonists of the peroxisome proliferator-activated receptor gamma (PPARg) signaling pathway - cell viability counter screen (AID 743194). Note: nearly all actives have a fitted effect of over 55% in size. Conditions: Potency: co-treated with 50 nM rosiglitazone. The essentials:
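Viability was measured as CellTiter-Glo luminescence in GeneBLAzer PPARg UAS-bla HEK293H cells. These cells had been exposed 17 h at 37 C to compounds together with rosiglitazone at 50 nM final, with the beta-lactamase readout taken in the same wells.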

Experiment [6] in a line: qHTS assay for small molecule agonists of the antioxidant response element (ARE) signaling pathway (AID 743202; active = well fitted activation curve with a large enough effect in the signal ratio in the repeat runs, not every such curve was filed as active; the % refers to the signal ratio; note: potency is the fitted concentration of half-maximal effect). The essentials:
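Quantitative high-throughput format in HepG2 cells bearing an integrated ARE-beta-lactamase reporter. Compound exposure lasted 16 h at 37 C, and fluorescence was read 2 h after adding LiveBLAzer B/G substrate at room temperature.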

Experiment [7] is described as follows: qHTS assay for small molecule agonists of the antioxidant response element (ARE) signaling pathway - cell viability counter screen (AID 743203; calls by dose curve; note: nearly all actives have a fitted effect of over 55% in size). A digest of the protocol:
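Seeded at 2,000 cells/well, ARE-bla HepG2 cells were incubated 5 hrs before compound addition. After 16 hrs of treatment at 37C with 5% CO2, CellTiter-Glo reagent was added and luminescence read 30 min later.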

Experiment [8] in a line: qHTS assay for small molecule activators of the heat shock response signaling pathway (AID 743210; active = well fitted activation curve with a large enough effect in the signal ratio in the repeat runs, with a control signal flat, not every such curve was filed as active; the % refers to the signal ratio;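 note: HeLa cells with beta-lactamase reporter driven by heat shock elements; series mostly up to about 63 µM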). The essentials: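 HeLa HSE-bla cells, overnight plating; cpd in DMSO 5 h, 37 C; LiveBLAzer B/G FRET substrate 2.5 h RT; fluorescence intensity read.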
Experiment [9] can be described thus: qHTS assay to identify small molecule agonists of the peroxisome proliferator-activated receptor delta (PPARd) signaling pathway - cell viability counter screen (AID 743211). Note: nearly all actives have a fitted effect of over 55% in size. The essentials:
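In the same wells used for beta-lactamase reporter measurement, cytotoxicity is scored by CellTiter-Glo. HEK293H PPARd-bla cells receive compound for 17 h at 37C following a 5 h settling period.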

Experiment [10] concerns the target Peroxisome proliferator-activated receptor delta (Homo sapiens) (UniProt Q03181). Briefly: qHTS assay to identify small molecule agonists of the peroxisome proliferator-activated receptor delta (PPARd) signaling pathway (AID 743212; calls by dose curve). The essentials: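 HEK293H PPARd-bla cells; 5 h preincubation 37 C/5% CO2; compound (DMSO) 37 C; LiveBLAzer B/G FRET substrate 2 h RT; fluorescence intensity.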

Experiment [11] can be described thus: qHTS assay to identify small molecule antagonists of the peroxisome proliferator-activated receptor delta (PPARd) signaling pathway - cell viability counter screen (AID 743213). Note: nearly all actives have a fitted effect of over 50% in size. A digest of the protocol: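 CellTiter-Glo was added to PPARd-bla HEK293H wells following 17 h compound treatment in the presence of 300 nM L165041. Luminescence was recorded after 30 min at room temperature.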

Experiment [12] has as its target Peroxisome proliferator-activated receptor delta (Homo sapiens) (UniProt Q03181). In words: qHTS assay to identify small molecule antagonists of the peroxisome proliferator-activated receptor delta (PPARd) signaling pathway (AID 743215; active = well fitted inhibition curve with a large enough effect in the signal ratio in the repeat runs, not every such curve was filed as active; the % refers to the signal ratio;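 note: cells stimulated with agonist L165041 at 300 nM final during compound exposure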; note: potency is the fitted concentration of half-maximal effect). The essentials: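 Inhibition of L165041-driven (300 nM final) PPARd signaling is scored in HEK293H UAS-bla cells. Exposure lasts 17 h at 37 C; beta-lactamase activity is then read by FRET substrate fluorescence after 2 h at room temperature.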

In experiment [13] the target is Bile acid receptor (Homo sapiens) (UniProt Q96RI1). In words: qHTS assay to identify small molecule antagonists of the farnesoid-X-receptor (FXR) signaling pathway (AID 743217; active = well fitted inhibition curve with a large enough effect in the signal ratio in the repeat runs, not every such curve was filed as active; the % refers to the signal ratio). The essentials:
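Antagonist mode against 50 uM (final) chenodeoxycholic acid stimulation in FXR-bla HEK 293T cells, 16 h at 37 °C. Inhibition detected as reduced beta-lactamase activity via LiveBLAzer B/G FRET fluorescence after 2 h at room temperature.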

Experiment [14] can be described thus: qHTS assay to identify small molecule agonists of the farnesoid-X-receptor (FXR) signaling pathway - cell viability counter screen (AID 743218). Note: nearly all actives have a fitted effect of over 45% in size. A digest of the protocol:
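Cytotoxicity counter-screen run in parallel, same wells: FXR-UAS-bla HEK 293T cells dosed 16 h at 37 C, viability read by CellTiter-Glo luminescence after 30 min at room temperature.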

Experiment [15] addresses Bile acid receptor (Homo sapiens) (UniProt Q96RI1). Briefly: qHTS assay to identify small molecule agonists of the farnesoid-X-receptor (FXR) signaling pathway (AID 743220; active = well fitted activation curve with a large enough effect in the signal ratio in the repeat runs, not every such curve was filed as active; the % refers to the signal ratio). The essentials:
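Beta-lactamase reporter under UAS control in GeneBLAzer FXR HEK 293T cells (5000/well) measured with LiveBLAzer FRET substrate after 2 h at room temperature. Compound exposure lasted 16 h at 37C.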

Experiment [16] in a line: qHTS assay to identify small molecule antagonists of the farnesoid-X-receptor (FXR) signaling pathway - cell viability counter screen (AID 743221; active = well fitted cell-killing curve with a large enough effect in the repeat runs, not every such curve was filed as active; note: nearly all actives have a fitted effect of over 50% in size). The essentials:
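Here viability was scored by luminescence after CellTiter-Glo addition to wells already read for beta-lactamase. Prior treatment: compound plus CDCA (50 uM final), 16 h, 37 C, HEK 293T FXR-bla cells.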

The target of experiment [17] is Vitamin D3 receptor (Homo sapiens) (UniProt P11473). In words: qHTS assay to identify small molecule agonists of the vitamin D receptor (VDR) signaling pathway (AID 743222; calls by dose curve). A digest of the protocol:
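Quantitative HTS agonist-mode screen: compounds in DMSO were pin-transferred onto VDR-bla cells and incubated 16 h at 37C, 5% CO2. Reporter activity was detected with LiveBLAzer B/G FRET substrate after 2 h at room temperature.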

The nature of experiment [18]: qHTS assay for small molecule activators of the heat shock response signaling pathway - cell viability counter screen (AID 743209). Note: nearly all actives have a fitted effect of over 50% in size. The essentials: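 First, HSE-bla HeLa cells were seeded at 1500 cells/well and kept overnight at 37 C. Next, compounds were pinned in and incubated 5 h. After the FRET substrate step, CellTiter-Glo was added and luminescence read 30 min later.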

Experiment [19] addresses Vitamin D3 receptor (Homo sapiens) (UniProt P11473). In words: qHTS assay to identify small molecule antagonists of the vitamin D receptor (VDR) signaling pathway (AID 743223; active = well fitted inhibition curve with a large enough effect in the signal ratio in the repeat runs, not every such curve was filed as active; the % refers to the signal ratio). The essentials: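 Inhibition of agonist-driven VDR signalling is scored in VDR-bla cells: 3 nM final 1alpha,25-dihydroxyvitamin D3 plus compound, 16 h at 37C, then beta-lactamase detection by FRET substrate fluorescence after 2 h.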

Inconclusive results are not listed. Calls of active or inactive are those of the source. Unless noted, calls come from the whole dose curve; as a rule, active = well fitted curve in the direction sought with a large enough effect in the repeat runs; inconclusive = weak or mixed curves; inactive = no such curve, though single readings can be large; an effect the other way counts as inactive or inconclusive.
% is set by controls: 0 for no effect and ±100 for the full control effect.

Peroxisome proliferator-activated receptor gamma (Homo sapiens), sequence (P37231 whole entry, looked up): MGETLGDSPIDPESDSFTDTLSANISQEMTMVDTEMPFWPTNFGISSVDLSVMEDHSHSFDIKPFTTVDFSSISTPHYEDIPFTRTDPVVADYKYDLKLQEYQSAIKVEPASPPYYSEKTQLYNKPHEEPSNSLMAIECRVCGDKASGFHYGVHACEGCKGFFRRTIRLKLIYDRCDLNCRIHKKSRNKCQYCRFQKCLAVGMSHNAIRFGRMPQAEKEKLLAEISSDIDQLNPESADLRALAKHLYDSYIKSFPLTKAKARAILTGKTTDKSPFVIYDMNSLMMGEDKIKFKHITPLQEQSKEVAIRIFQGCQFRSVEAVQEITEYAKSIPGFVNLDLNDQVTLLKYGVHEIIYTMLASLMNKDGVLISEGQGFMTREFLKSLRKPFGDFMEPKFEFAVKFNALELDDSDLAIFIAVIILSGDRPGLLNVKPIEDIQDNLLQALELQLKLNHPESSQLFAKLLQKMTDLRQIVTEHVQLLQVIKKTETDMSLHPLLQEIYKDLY
Vitamin D3 receptor (Homo sapiens), sequence (P11473 whole entry, looked up): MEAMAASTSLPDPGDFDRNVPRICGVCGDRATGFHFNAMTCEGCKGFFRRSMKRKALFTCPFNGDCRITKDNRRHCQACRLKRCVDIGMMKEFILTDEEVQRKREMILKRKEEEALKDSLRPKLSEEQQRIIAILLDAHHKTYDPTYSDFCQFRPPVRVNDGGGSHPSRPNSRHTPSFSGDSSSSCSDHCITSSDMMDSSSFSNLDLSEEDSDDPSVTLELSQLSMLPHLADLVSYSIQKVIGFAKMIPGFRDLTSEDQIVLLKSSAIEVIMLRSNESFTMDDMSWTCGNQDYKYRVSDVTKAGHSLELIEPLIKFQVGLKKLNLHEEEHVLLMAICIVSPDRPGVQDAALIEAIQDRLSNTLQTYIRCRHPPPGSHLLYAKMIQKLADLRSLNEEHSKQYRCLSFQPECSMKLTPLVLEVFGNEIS
Peroxisome proliferator-activated receptor delta (Homo sapiens), sequence (Q03181 whole entry, looked up): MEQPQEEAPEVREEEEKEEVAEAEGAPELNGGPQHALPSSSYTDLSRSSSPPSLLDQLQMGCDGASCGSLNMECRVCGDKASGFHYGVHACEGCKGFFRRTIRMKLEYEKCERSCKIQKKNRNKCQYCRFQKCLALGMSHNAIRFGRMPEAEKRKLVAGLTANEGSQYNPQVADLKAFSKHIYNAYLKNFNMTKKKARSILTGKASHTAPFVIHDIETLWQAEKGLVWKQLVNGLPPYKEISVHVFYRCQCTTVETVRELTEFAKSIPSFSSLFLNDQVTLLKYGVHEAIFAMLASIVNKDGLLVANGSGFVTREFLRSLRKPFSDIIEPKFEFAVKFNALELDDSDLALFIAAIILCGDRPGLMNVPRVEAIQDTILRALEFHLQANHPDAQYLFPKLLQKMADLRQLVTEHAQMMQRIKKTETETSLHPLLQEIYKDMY
Bile acid receptor (Homo sapiens), sequence (Q96RI1 whole entry, looked up): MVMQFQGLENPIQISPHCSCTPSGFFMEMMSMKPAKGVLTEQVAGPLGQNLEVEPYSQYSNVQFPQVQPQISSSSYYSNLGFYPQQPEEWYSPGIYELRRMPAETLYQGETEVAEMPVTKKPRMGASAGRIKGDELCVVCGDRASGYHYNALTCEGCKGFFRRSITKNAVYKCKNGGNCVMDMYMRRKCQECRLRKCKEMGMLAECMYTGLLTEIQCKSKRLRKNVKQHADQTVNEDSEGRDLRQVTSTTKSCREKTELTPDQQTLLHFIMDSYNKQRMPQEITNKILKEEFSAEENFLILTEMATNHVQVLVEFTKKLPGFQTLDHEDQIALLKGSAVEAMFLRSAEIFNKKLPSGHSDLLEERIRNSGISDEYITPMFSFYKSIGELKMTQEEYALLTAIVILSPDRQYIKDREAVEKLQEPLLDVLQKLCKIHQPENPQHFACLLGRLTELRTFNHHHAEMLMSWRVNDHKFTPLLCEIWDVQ
Aryl hydrocarbon receptor (Homo sapiens), sequence (P35869 whole entry, looked up): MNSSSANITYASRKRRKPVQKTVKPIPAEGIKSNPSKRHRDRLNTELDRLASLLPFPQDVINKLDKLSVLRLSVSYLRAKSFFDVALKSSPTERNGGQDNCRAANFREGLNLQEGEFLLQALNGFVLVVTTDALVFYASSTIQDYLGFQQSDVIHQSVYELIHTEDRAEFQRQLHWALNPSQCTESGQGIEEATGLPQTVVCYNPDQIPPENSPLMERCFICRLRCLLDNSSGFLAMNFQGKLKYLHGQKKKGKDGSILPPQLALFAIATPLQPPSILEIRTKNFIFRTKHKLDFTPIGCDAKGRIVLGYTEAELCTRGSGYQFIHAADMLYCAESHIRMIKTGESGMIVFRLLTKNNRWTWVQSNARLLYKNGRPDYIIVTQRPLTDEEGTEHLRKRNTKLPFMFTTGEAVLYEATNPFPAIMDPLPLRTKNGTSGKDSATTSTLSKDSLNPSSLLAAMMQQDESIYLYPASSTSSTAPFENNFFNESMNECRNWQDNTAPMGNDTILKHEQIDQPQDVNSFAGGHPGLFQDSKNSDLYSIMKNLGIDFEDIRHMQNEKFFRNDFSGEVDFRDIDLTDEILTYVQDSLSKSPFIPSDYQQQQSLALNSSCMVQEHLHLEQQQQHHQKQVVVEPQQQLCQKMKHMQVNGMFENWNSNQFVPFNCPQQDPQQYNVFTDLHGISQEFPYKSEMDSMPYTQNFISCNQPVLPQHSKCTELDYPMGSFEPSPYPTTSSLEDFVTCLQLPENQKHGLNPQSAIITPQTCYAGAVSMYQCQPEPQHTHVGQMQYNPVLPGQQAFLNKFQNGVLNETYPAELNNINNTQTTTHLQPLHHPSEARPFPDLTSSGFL

Consider `O=C(O)C(Cl)Br` (stereo unspecified), for which the Potency entry in experiment [1], in experiment [2], in experiment [3], in experiment [5], in experiment [7] and in [8] was “inactive” in each case. The Potency result in [9], in [11], in [12], in [14] and in experiment [16] was “inactive” each time. For the same molecule, the molecule was called inactive in experiment [4], in experiment [10], in experiment [13], in experiment [15] and in [17]. Also, the Potency in experiment [6] was 4.91 µM (active).
For `O=C(Cl)CCl`, the Potency entry in [1], in experiment [2], in [3], in experiment [5], in experiment [7] and in [18] was “inactive” each time. Further, the Potency entry in experiment [8], in experiment [9], in experiment [11], in experiment [12], in experiment [14] and in experiment [16] was “inactive” each time. For the same molecule, the result in experiment [4], in [10], in experiment [13], in [15] and in experiment [17] was inactive.
Consider `ClCCCCl`, for which the Potency result in experiment [1], in [2], in experiment [3], in experiment [5], in experiment [6] and in experiment [7] was “inactive” each time. Moreover, the Potency result in [18], in [8], in experiment [9], in experiment [14] and in experiment [16] was “inactive” throughout. The molecule was classed as inactive in [4], in experiment [13], in experiment [15], in experiment [17] and in experiment [19].
As for `O=C(CCl)NCO`, the Potency result in experiment [1], in experiment [2], in experiment [3], in [5], in experiment [7] and in experiment [18] was “inactive” each time. The Potency entry in experiment [8], in experiment [9], in experiment [11], in experiment [12] and in experiment [14] was “inactive” throughout. Moreover, the molecule was called inactive in experiment [4], in experiment [10] and in experiment [17].
Regarding `CC(C)(C)c1cc(O)ccc1O`, the Potency result in experiment [1], in experiment [3], in experiment [5], in [18], in [8] and in [14] was “inactive” each time. Besides, the Potency in [2] is 26.6 µM (active) [middle of 4 runs]; in experiment [6] it was 3.86 µM (active); in experiment [12] it was 54.9 µM (active). Besides, the call in [4], in experiment [10], in experiment [13] and in experiment [15] was inactive.
With `CC1N=C(N)OC1c1ccccc1` (stereo unspecified), the Potency result in experiment [1], in experiment [2], in [3], in [5], in experiment [6] and in experiment [7] was “inactive” in each case. For the same molecule, the Potency entry in experiment [8], in experiment [9], in experiment [12], in experiment [14] and in [16] was “inactive” in each case. For the same molecule, the call in experiment [4], in experiment [10], in [15], in [17] and in experiment [19] was inactive.
With `CCC(C)(C#N)N=NC(C)(C#N)CC` (stereo unspecified), the Potency result in [1], in [2], in experiment [3], in experiment [5], in [7] and in [18] was “inactive” throughout. The Potency result in experiment [8], in experiment [9], in experiment [11], in experiment [12] and in [14] was “inactive” each time. Further, the call in experiment [4] and in [10] was inactive.
For `CON(C)C(=O)Nc1ccc(Br)c(Cl)c1`, the Potency result in [1], in experiment [3], in experiment [6], in experiment [7], in [18] and in experiment [9] was “inactive” throughout. Besides, the Potency result in experiment [14] and in [16] was “inactive” throughout. The Potency in experiment [2] was 30.6 µM (active). The result in experiment [4] and in experiment [17] was inactive.
In the case of `CCOC(=O)C(Cl)Cc1cc(-n2nc(C)n(C(F)F)c2=O)c(F)cc1Cl` (stereo unspecified), the Potency result in experiment [1], in experiment [2], in experiment [3], in experiment [5], in experiment [7] and in experiment [18] was “inactive” in each case. Besides, the Potency result in experiment [8], in experiment [9], in experiment [12] and in [16] was “inactive” each time. Further, the result in experiment [4], in [15], in experiment [17] and in experiment [19] was inactive.
